14 molecules from PubChem BioAssay (Tox21) can be followed below.

Molecules are shown by their SMILES. Values without a mark were called inactive. Results filed as inconclusive are left out. Active and inactive are the calls of the source. Unless noted, calls come from the whole dose curve; as a rule, active = well fitted curve in the direction sought with a large enough effect in the repeat runs; inconclusive = weak or mixed curves; inactive = no such curve, though single readings can be large; an effect the other way counts as inactive or inconclusive.

The nature of assay [1]: qHTS assay to identify small molecule agonists of H2AX - cell viability counter screen (AID 1224847; calls by dose curve; note: nearly all actives have a fitted effect of over 30% in size; note: potency is the fitted concentration of half-maximal effect). The procedure, abridged:
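Counter-screen for viability: CellTiter-Glo ATP luminescence read after 3 h compound treatment (15-point titration, 0.76% DMSO final) of CHO-K1 cells at 37C, with 30 min room-temperature reagent incubation.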

Assay [2] can be described thus: qHTS assay to identify small molecule antagonists of the estrogen related receptor (ERR) signaling pathway from Tox21 library (AID 1224848). Note: nearly all actives have a fitted effect of over 50% in size. Note: potency is the fitted concentration of half-maximal effect. The essentials:
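Screening used an ERR reporter line supplied by NTP, exposed for 18 h at 37 C to library compounds delivered in DMSO. Signal was luciferase luminescence developed with ONE-Glo at room temperature for 30 min.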
On the technique in general: In qHTS, concentration-response curves come from the screen itself.

Assay [3] can be described thus: qHTS assay to identify small molecule agonists of the estrogen related receptor (ERR) signaling pathway from Tox21 library (AID 1224849; calls by dose curve; note: nearly all actives have a fitted effect of over 15% in size). The note with it: ERR reporter cell line, ONE-Glo luciferase, 18 h; at 92.4 µM (top of the series) unless noted. The procedure, abridged:
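ERR cells, 6 h pre-incubation 37 C/5% CO2; cpd in DMSO pinned; 18 h 37 C; ONE-Glo added, 30 min RT; luminescence read. Agonist mode, qHTS.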

Assay [4] can be described thus: qHTS RealTime-Glo MT Cell Viability Assay in HEK293 cells - 32 hour (AID 1224868). Note: nearly all actives have a fitted effect of over 50% in size. Note: potency is the fitted concentration of half-maximal effect. The essentials:
(§1)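 Cells + reagent dispensed (600 cells/well, HEK293) → 5 h at 37 C/5% CO2 → 23 nL compound in DMSO pinned → 40 h at 37 C → luminescence read at 0, 8, 16, 24, 32, 40 h.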

Assay [5] is described as follows: A CellTox Green Cytotoxicity Assay to monitor cytotoxicity in HEK293 cells - 0 hour (AID 1224869). Note: nearly all actives have a fitted effect of over 50% in size. The essentials:
(§2)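 Nonlytic real-time cytotoxicity: HEK293 + CellTox Green reagent plated, 5 h preincubation, pintool compound addition (23 nL in DMSO), 37 C for 40 h, fluorescence measured at successive time points.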

Assay [6] in a line: qHTS RealTime-Glo MT Cell Viability Assay in HEK293 cells - 16 hour (AID 1224872). Note: nearly all actives have a fitted effect of over 50% in size. Note: potency is the fitted concentration of half-maximal effect. The procedure, abridged:
as §1

Assay [7] in a line: qHTS RealTime-Glo MT Cell Viability Assay in HEK293 cells - 40 hour (AID 1224874). Note: nearly all actives have a fitted effect of over 50% in size. Note: potency is the fitted concentration of half-maximal effect. The note with it: RealTime-Glo luminescence; max response: hits give low values. The procedure, abridged: (§3)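 Cells were seeded together with NanoLuc luciferase and a prosubstrate that viable cells reduce to a luciferase substrate. After a 5 h incubation at 37 C/5% CO2, compounds were added and luminescence was measured repeatedly during 40 h of treatment.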

Assay [8] is described as follows: A CellTox Green Cytotoxicity Assay to monitor cytotoxicity in HEK293 cells - 24 hour (AID 1224875). Note: nearly all actives have a fitted effect of over 45% in size. The essentials: as §2
A short description of assay [9]: A CellTox Green Cytotoxicity Assay to monitor cytotoxicity in HepG2 cells - 16 hour (AID 1224876). Note: nearly all actives have a fitted effect of over 45% in size. Note: potency is the fitted concentration of half-maximal effect. The procedure, abridged:
(§4)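 Read-out is fluorescence of a cyanine dye excluded from live cells that stains DNA of dead HepG2 cells, with signal proportional to cytotoxicity. Plates were read at 0, 8, 16, 24, 32 and 40 h after compound addition.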

The nature of assay [10]: qHTS RealTime-Glo MT Cell Viability Assay in HEK293 cells - 0 hour (AID 1224880). Note: nearly all actives have a fitted effect of over 45% in size. Note: potency is the fitted concentration of half-maximal effect. The procedure, abridged:
as §3

Assay [11] is described as follows: qHTS RealTime-Glo MT Cell Viability Assay in HepG2 cells - 24 hour (AID 1224867). Note: nearly all actives have a fitted effect of over 50% in size. Note: potency is the fitted concentration of half-maximal effect. The procedure, abridged: (§5)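 Real-time, nonlytic viability: 600 HepG2 cells/well mixed with NanoLuc enzyme plus prosubstrate; 5 h settle, compound (DMSO) added by pintool; luminescence monitored over 40 h at 37 C.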
A short description of assay [12]: qHTS RealTime-Glo MT Cell Viability Assay in HepG2 cells - 8 hour (AID 1224873). Note: nearly all actives have a fitted effect of over 55% in size. The essentials:
(§6)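 HepG2 cells mixed with RealTime-Glo MT reagents (NanoLuc plus cell-permeant prosubstrate) were seeded at 600 cells/well, incubated 5 h at 37 C/5% CO2, then pinned with compounds in DMSO; nonlytic luminescence tracked viability during 40 h treatment.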

A short description of assay [13]: qHTS RealTime-Glo MT Cell Viability Assay in HepG2 cells - 32 hour (AID 1224877). Note: nearly all actives have a fitted effect of over 55% in size. The procedure, abridged:
as §5

A short description of assay [14]: A CellTox Green Cytotoxicity Assay to monitor cytotoxicity in HepG2 cells - 24 hour (AID 1224878). Note: nearly all actives have a fitted effect of over 45% in size. Note: potency is the fitted concentration of half-maximal effect. The essentials: as §4
Assay [15] is described as follows: A CellTox Green Cytotoxicity Assay to monitor cytotoxicity in HepG2 cells - 40 hour (AID 1224879). Note: nearly all actives have a fitted effect of over 40% in size. Note: potency is the fitted concentration of half-maximal effect. The essentials:
as §4

A short description of assay [16]: qHTS assay to identify small molecule agonists of H2AX (AID 1224845; active = well fitted activation curve with a large enough effect in the signal ratio in the repeat runs, not every such curve was filed as active; the % refers to the signal ratio; note: potency is the fitted concentration of half-maximal effect). The procedure, abridged:
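Wild-type CHO-K1 cells plated overnight, then exposed 3 hr at 37C to compounds at 15 concentrations (0.76% DMSO). Lysed, then HTRF anti-pH2AX(S139)-cryptate/anti-H2AX-d2 detection after 24 hr at room temperature; emissions 665 and 620 nm.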

A short description of assay [17]: qHTS RealTime-Glo MT Cell Viability Assay in HepG2 cells - 40 hour (AID 1224870). Note: nearly all actives have a fitted effect of over 50% in size. Note: potency is the fitted concentration of half-maximal effect. The essentials:
as §6

Assay [18] in a line: A CellTox Green Cytotoxicity Assay to monitor cytotoxicity in HEK293 cells - 40 hour (AID 1224871). Note: nearly all actives have a fitted effect of over 45% in size. The essentials:
as §2

A short description of assay [19]: qHTS assay to identify small molecule agonists of the hypoxia (HIF-1) signaling pathway (AID 1224846; active = well fitted activation curve with a large enough effect in the signal ratio in the repeat runs, not every such curve was filed as active; the % refers to the signal ratio). The essentials:
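Cell line: CellSensor HRE-bla ME-180; 2,000 cells/well; 0.5% dialyzed FBS; 5 h preincubation; DMSO compound pin transfer; 17 h, 37C, 5% CO2; CCF4-AM added; bla FRET signal scored for activation.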
% is set by controls: 0 for no effect and ±100 for the full control effect.

With `c1cc(N(CC2CO2)CC2CO2)ccc1Cc1ccc(N(CC2CO2)CC2CO2)cc1` (stereo not given), the Potency entry in assay [1], in [5], in [8], in [9] and in assay [10] was “inactive” throughout. The Potency in assay [2] is 21.7 µM (active); in [4], 34.7 µM (active); in [6], 43.6 µM (active); in assay [7], 24.5 µM (active). For the same molecule, in assay [3], the activity change, positive = activation was -66.1%.

With `Cc1cc(O)ccc1O`, the Potency in assay [1] is 51 µM (active). Further, the Potency entry in assay [2], in assay [11], in assay [5], in assay [12], in assay [9] and in assay [13] was “inactive” each time. Moreover, the Potency result in [14], in assay [15] and in [10] was “inactive” in each case. Besides, the activity change, positive = activation in [3] is -73.6% (active).

As to `CC1(CN2CCC(n3c(=O)[nH]c4ccccc43)CC2)OCc2ccccc2-n2cccc21` (stereo not given), the Potency entry in assay [16], in [5], in assay [17], in [8], in assay [9] and in [14] was “inactive” each time. For the same molecule, the Potency result in assay [10] is “inactive”. Besides, the results for the Potency in [4], in assay [6] and in assay [7] were 19 µM (active), 10.7 µM (active) and 19 µM (active), respectively.

In the case of `CC[C@]1(O)C[C@H]2CN(CCc3c([nH]c4ccccc34)[C@@](C(=O)OC)(c3cc4c(cc3OC)N(C=O)[C@H]3[C@@](O)(C(=O)OC)[C@H](OC(C)=O)[C@]5(CC)C=CCN6CC[C@]43[C@@H]65)C2)C1`, the Potency entry in [1], in assay [11], in [5], in assay [18], in [6] and in assay [12] was “inactive” throughout. The Potency entry in assay [8], in assay [9], in assay [13], in assay [14] and in [10] was “inactive” throughout. Also, the values for the Potency in [4] and in assay [7] were 0.0013 µM (active) and 0.0012 µM (active), respectively.

`NNC(=O)CP(=O)(c1ccccc1)c1ccccc1`: the call in assay [19] was inactive. Besides, the Potency result in assay [1], in assay [11], in [5], in assay [17], in assay [6] and in assay [12] was “inactive” throughout. Moreover, the Potency entry in [8], in assay [14], in assay [15] and in assay [10] was “inactive” in each case. The max response in assay [7] is -3.49%.

For the molecule `C[C@@H](O[C@H]1OCCN(Cc2n[nH]c(=O)[nH]2)[C@H]1c1ccc(F)cc1)c1cc(C(F)(F)F)cc(C(F)(F)F)c1`, the Potency in [2] is 23.7 µM (active); in [11] it was 21.3 µM (active); in assay [4], 16.9 µM (active); in assay [17], 21.3 µM (active); in assay [6], 19 µM (active); in assay [7], 16.9 µM (active). Also, the values for the Potency in assay [9], in [14] and in [15] were 16.9 µM (active), 15.1 µM (active) and 16.9 µM (active), respectively. Moreover, the activity change, positive = activation in [3] is -53.3% [at 42.5 µM]. Also, the Potency entry in [5] and in assay [10] was “inactive” in each case.

As to `Clc1ccc(Nc2nnc(Cc3ccncc3)c3ccccc23)cc1`, the molecule was called inactive in assay [19]. The Potency entry in assay [1], in [11], in [5], in assay [17], in assay [18] and in assay [12] was “inactive” throughout. Moreover, the Potency entry in assay [8], in [9], in assay [13], in assay [14], in [15] and in [10] was “inactive” throughout. The values for the Potency in [2], in assay [4] and in assay [7] were 11.9 µM (active), 21.3 µM (active) and 19 µM (active), respectively. Moreover, the activity change, positive = activation in assay [3] was -42.3% [at 42.5 µM].

Regarding `CC1=C(Br)C(=O)C(Br)=C/C1=C(/c1ccccc1S(=O)(=O)O)c1cc(Br)c(O)c(Br)c1C`, the Potency in [1] is 21.7 µM (active); in assay [2], 18.6 µM (active); in [10], 33.3 µM (active). Besides, the activity change, positive = activation in [3] was -55.4% [at 42.5 µM]. Besides, the Potency result in assay [4], in [5], in assay [17], in assay [6], in assay [12] and in [8] was “inactive” throughout. Besides, the Potency entry in [9], in assay [13], in [14] and in assay [15] was “inactive” each time. For the same molecule, the max response in [7] is 1.66%.

`CCOC(=O)c1ccccc1C(=C1C=C(Br)C(=O)C(Br)=C1)c1cc(Br)c(O)c(Br)c1`: the Potency entry in [1], in assay [11], in assay [5], in [17], in assay [18] and in assay [12] was “inactive” each time. Also, the Potency result in [8], in assay [9], in [13], in [14] and in assay [15] was “inactive” each time. The Potency in assay [2] was 45.7 µM (active). In assay [3], the activity change, positive = activation was -32.1% [at 42.5 µM].

As to `CCCC(C(=O)OCCN(CC)CC)(c1ccccc1)c1ccccc1`, the Potency in [2] is 29.8 µM (active); in assay [4] it was 21.3 µM (active); in [7] it was 21.3 µM (active). In addition, the activity change, positive = activation in assay [3] is -35.3% [at 42.5 µM]. The Potency result in assay [5], in [17], in assay [12] and in assay [10] was “inactive” each time.

Regarding `CCCCCC[C@@H](O)C/C=C\CCCCCCCC(=O)O`, the molecule was classed as inactive in assay [19]. Further, the Potency result in assay [1], in assay [2], in assay [11], in assay [4], in assay [5] and in assay [17] was “inactive” throughout. In addition, the Potency result in [18], in assay [6], in assay [12], in assay [8], in assay [14] and in assay [15] was “inactive” throughout. Moreover, the Potency entry in assay [10] is “inactive”. In addition, the activity change, positive = activation in assay [3] was -0.13%. For the same molecule, the max response in assay [7] is 13.2%.

Take `C/C=C(/C(=C/C)c1ccc(O)cc1)c1ccc(O)cc1`: the Potency result in [11], in assay [5], in [17], in assay [6], in [12] and in assay [8] was “inactive” throughout. Besides, the Potency result in assay [13] was “inactive”. The Potency in assay [7] is 19 µM (active); in assay [9] it was 15.1 µM (active); in assay [14] it was 16.9 µM (active); in assay [15], 19 µM (active).

As to `CC(C)=CCC/C(C)=C/CC/C(C)=C/C(=O)OCC(=O)[C@@]1(O)CC[C@H]2[C@@H]3CCC4=CC(=O)C=C[C@]4(C)[C@H]3[C@@H](O)C[C@@]21C`, the Potency result in [1], in assay [5], in assay [17], in assay [18], in [8] and in assay [9] was “inactive” throughout. In addition, the Potency result in [14], in assay [15] and in [10] was “inactive” each time. Further, the Potency in assay [2] is 6.68 µM (active); in [6], 5.35 µM (active); in assay [7], 4.25 µM (active). Further, the activity change, positive = activation in assay [3] was -50.7% [at 42.5 µM].

As for `Cc1ccc2c(Br)cc(Br)c(O)c2n1`, the results for the Potency in [16], in assay [2] and in assay [7] were 39.1 µM (active), 8.41 µM (active) and 5.35 µM (active), respectively. Further, the activity change, positive = activation in [3] was -65.3% [at 42.5 µM]. Moreover, the Potency result in assay [11], in assay [5], in assay [17], in assay [6], in assay [12] and in assay [8] was “inactive” each time. For the same molecule, the Potency result in assay [13], in assay [14], in assay [15] and in assay [10] was “inactive” in each case.
